We go through 118 sequences from the supplement of paper PMC3724861.

Only a selection was taken, and hits are over-represented in it overall. The true hit rate is not given. Values without a mark were called inactive.

In the assay the test system is T1, Caupolican (Caup) homeodomain DNA-binding domain.
T1 sequence: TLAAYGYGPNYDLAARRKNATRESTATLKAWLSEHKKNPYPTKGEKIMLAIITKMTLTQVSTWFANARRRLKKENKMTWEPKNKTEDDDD
Kind of assay: PBM E-score (8-mer, recovered from the published 9-mer minima) (E-score (dimensionless, -0.5 to 0.5)); Drosophila protein; higher = stronger relative binding preference, active = 0.31 or more. The procedure, abridged:
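An enrichment score, with higher meaning stronger, expresses relative binding preference for each short DNA word. The protein used was Caup's homeodomain DNA-binding domain (residues 214-303), produced by in vitro transcription and translation and tested at 100 nM on custom-designed protein binding microarrays. The 8-mer values were recovered from published 9-mer scores, each equal to the lower of its two constituent 8-mer scores.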
ATCGGTAC: the “PBM E-score” value is 0.0373.
The value for AAAAGCCT was -0.0858; that for GCACGTCC was -0.0893; that for GCGTGTCC was 0.223.
The value for AAACATCT was 0.215; that for GGCAAGCA was -0.119.
Consider GAGCTCAA, for which the “PBM E-score” value is -0.094.
As for GAACATAA, the “PBM E-score” value is 0.282.
In the case of AACGCCCG it was -0.108.
The value for ATGTAAGG was 0.303.
With TACATGAA, the “PBM E-score” value was 0.383 (active).
In the case of GTGTGAAC it was 0.0865.
The value for GTCTGTTA was 0.161; that for TCTAACAA was 0.177.
The value for CTCACCCC was -0.125; that for CACACCGA was 0.0554; that for ACTGTGAT was 0.066.
GCGACCGC: the “PBM E-score” value was -0.261.
The value for ATTAACTC was 0.0863; that for CCATGGTA was 0.133; that for CTCACATA was 0.149.
In the case of ACATGATC, the “PBM E-score” value is 0.357 (active).
In the case of ACAGTACT it was 0.18.
In the case of AACCTATT it was 0.0185.
Turning to ACATAACT, the “PBM E-score” value was 0.291.
In the case of ATTACGTA it was 0.173.
The value for ACATGTGA was 0.312 (active).
Take CACATATG: the “PBM E-score” value was 0.15.
Turning to CACTAATG, the “PBM E-score” value was 0.0246.
The value for CATGGGAC was 0.151.
In the case of GACTTGTA, the “PBM E-score” value was 0.38 (active).
In the case of AAACTACT, the “PBM E-score” value was 0.236.
In the case of TACTTTAA it was 0.115; in that of CTATAACA, 0.257.
The value for CACTGCCC was -0.0974; that for ACGTGTGG was 0.0393.
In the case of CGGCTTAG it was -0.235.
With ACTTGTCC, the “PBM E-score” value is 0.237.
The value for GATGTATA was 0.295; that for CGTTAACA was 0.164.
Take AGCGACCA: the “PBM E-score” value was -0.01.
Take AAATACAC: the “PBM E-score” value is 0.312 (active).
In the case of AATCGTGC it was 0.105.
For GAACACAA, the “PBM E-score” value is 0.317 (active).
In the case of AGATCCAT it was -0.0856; in that of ACCATATG, 0.145; in that of ATATACAG, 0.186.
The value for GGGCTTAC was -0.119; that for AGTTGTAT was 0.231; that for CGACCCGA was -0.151.
As for ATGAACAC, the “PBM E-score” value is 0.332 (active).
As to AATCGAGC, the “PBM E-score” value is 0.0234.
The value for CCAGCGGG was -0.276; that for AACATAAT was ≥ 0.327 (active).
For GGGATATA, the “PBM E-score” value was -0.0036.
The value for AGACTGTG was 0.0481; that for ATATGTCC was 0.261; that for AGTGTAGA was 0.162.
In the case of CATCCCGC it was -0.146; in that of ATAAAGGC, -0.111; in that of CGGATGGC, -0.0761.
Turning to CGTTTCCC, the “PBM E-score” value is -0.165.
In the case of CGATGTAC it was 0.374 (active); in that of ACAACATA, 0.411 (active); in that of CCGTGTTA, 0.321 (active).
With CACACCGG, the “PBM E-score” value was -0.087.
In the case of AAGGTCAA it was 0.00315; in that of TAAGGGGA, -0.0541; in that of CATTTGCG, 0.00242.
The value for AACAACGT was 0.252.
In the case of AGAACATA it was 0.318 (active).
As to CTTTGTAC, the “PBM E-score” value was 0.229.
In the case of AGACATGA it was 0.341 (active).
In the case of ACAAGGTC it was 0.298; in that of AGGAACAT, 0.339 (active).
GCGATACA: the “PBM E-score” value was 0.217.
Take TCATCGCA: the “PBM E-score” value is 0.065.
In the case of CTCGTGGC, the “PBM E-score” value is -0.127.
Regarding GAACAGTA, the “PBM E-score” value is 0.173.
Consider GAAGTCAA, for which the “PBM E-score” value is -0.0438.
The value for AGATACAT was 0.368 (active).
In the case of AGTTTCCA, the “PBM E-score” value was 0.0163.
With ACAATCCG, the “PBM E-score” value is 0.117.
Regarding CCATGTTC, the “PBM E-score” value is 0.368 (active).
In the case of ACATACAC it was 0.352 (active); in that of CTACTCTC, -0.105.
With CTGGTAAG, the “PBM E-score” value is -0.00689.
In the case of AATTGTAT it was 0.228; in that of CGTTAAGC, -0.0697; in that of GATACATA, 0.321 (active).
In the case of ATTTCTCA it was 0.0413; in that of TATGAACA, 0.286; in that of AGTAACGA, 0.107.
The value for AACATATG was ≥ 0.356 (active); that for CTGTCCCC was -0.0725; that for ACGCATCC was -0.0982.
As for GGAACATA, the “PBM E-score” value was 0.271.
In the case of CATGTCCA it was 0.384 (active).
The value for TATTGTCA was 0.225; that for AGTTGTCG was 0.235.
Regarding CCTATGAA, the “PBM E-score” value was -0.0468.
The value for CGTCGTTC was 0.0474; that for ATGTTTAA was 0.367 (active); that for AACATAGA was 0.232.
For the sequence AGCCCACT, the “PBM E-score” value was -0.166.
With GGTTGTCA, the “PBM E-score” value was 0.331 (active).
As for GTACAATA, the “PBM E-score” value is 0.306.
With ATACACGG, the “PBM E-score” value is 0.299.
CATGTGTC: the “PBM E-score” value is 0.245.
Take ATGTTAAG: the “PBM E-score” value is 0.283.
The value for AGGAACGC was -0.132.
On to ACGAACAG, for which the “PBM E-score” value is 0.137.
In the case of AAAATACT it was 0.04.
In the case of CTTGTTAA it was 0.327 (active).
With AATGAACC, the “PBM E-score” value was -0.0632.
Take AAAGCCCC: the “PBM E-score” value is -0.238.
For CTGGGCCA, the “PBM E-score” value was -0.265.
On to GTGACCTA, for which the “PBM E-score” value was 0.0131.
